Bioassay records (PubChem)
Tg IFNy HTS: T. gondii growth inhibition under IFN-gamma. 69,000 tested, 3.8% active. Toxoplasma gondii growth in IFN-gamma-treated host cells; stronger effect = lower value. activity change, negative = inhibition, % (test concentration not listed); in the data active = activity change below about -70%, passing the limit was not always enough;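 note: host cells are HeLa cells infected with Toxoplasma gondii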
A number is an active result; 0 = inactive; ! = a repeat was not active. The sample as a whole holds a higher share of hits than the screen did.

SMILES	Tg IFNy HTS
Cc1cccc2cc(C#N)c(SCC(=O)N3CCCc4ccccc43)nc12	0
CS(=O)(=O)c1ccc(-c2ccccc2C(N)=O)cc1	0
COc1ccc2[nH]cc(C3N4CC5(C)CN3CC(C)(C4)C5=O)c2c1 (stereo not drawn)	0
CCCS(=O)(=O)Cc1nnc(-c2cc(Cl)cc(Cl)c2)o1	0
O=c1n(Cn2nnc3ccccc32)nc(C(F)(F)F)c2cccn12	0
C[C@H]1CCCCO[C@H](CN(C)C(=O)c2ccncc2)[C@@H](C)CN([C@@H](C)CO)C(=O)c2cc(NS(=O)(=O)c3cccs3)ccc2O1	0
COC1CCN(S(=O)(=O)N2CCC(O)(c3ccc(C)cn3)CC2)CC1	0
Cc1cccc(-c2nnc(-c3nc(NCc4ccc(C)o4)c4ccccc4n3)o2)c1	-80
CN(CCCO)C(=O)c1cccc(CC2CCNCC2)c1	0
O=C(/C=C/c1cccc(S(=O)(=O)Nc2ccccc2)c1)NO	-71.1
O=C(c1[nH]ncc1Cl)N1CCCC(c2n[nH]c(=O)n2-c2ccccc2)C1 (stereo not drawn)	0
Cc1ccccc1OCC(=O)NCCc1sc(-c2ccc(Cl)cc2)nc1C	0
Clc1ccc(Sc2nc3ccccc3nc2Sc2ccc(Cl)cc2)cc1	0
Cc1c(CN2CCCC(c3nc(C(C)C)no3)C2)c2ccccc2n1CC(N)=O (stereo not drawn)	0
COC(=O)c1cccc(-n2nnnc2SCC(=O)Nc2ccc(F)cc2)c1	0
O=C(Nc1cccc(Cl)c1)N[C@H]1CC[C@H](CCn2cc(Cc3ccccc3)nn2)O[C@H]1CO	0
CCCCCCC1=NN(C(=O)c2ccc(C)cc2)C(O)(C(F)(F)F)C1 (stereo not drawn)	0
COc1ccc(NC(=O)c2nnn(Cc3nc(-c4ccc(Cl)cc4)oc3C)c2C)cc1OC	0
O=C(C[C@H]1CC[C@H]2NC[C@H](O)COC[C@@H]2O1)NCc1ccc2c(c1)OCO2	0
CCc1cccc(NC(=O)Cn2c(=O)cc(C(=O)N3CCOCC3)c3ccccc32)c1	0
Cc1ccccc1NC(=O)c1nnn(Cc2nc(-c3ccc(Cl)cc3)oc2C)c1C	0
O=C(c1cn[nH]n1)N(CCCO)Cc1cccnc1	0
CCC(c1cccnc1)N(C)Cc1ccc(C(F)(F)F)nc1 (stereo not drawn)	0
CN(CCc1ccccn1)C(=O)c1nccnc1C(=O)O	0
O=C(Nc1ccccc1)c1c(O)c2ccccc2n(-c2ccccc2)c1=O	0
SMILES	Tg IFNy HTS
O=c1c(O)c(-c2ccccc2)oc2cc(O)cc(O)c12	0
C[C@H](CO)N1C[C@H](C)[C@@H](CN(C)S(=O)(=O)c2ccccc2F)Oc2ncc(/C=C/c3ccccc3)cc2C1=O	0
N#Cc1ccc(OCc2ccc(C(F)(F)F)cc2)cc1	-81
COc1ccc(CNC(=O)c2nnn(Cc3nc(-c4ccc(C)cc4)oc3C)c2C)c(OC)c1	-99
Cc1ccc2[nH]cc(CCNC(=O)c3cc(-c4ccccn4)nc4ccccc34)c2c1	0
CC[C@H](NC(=O)c1c(C)c(-c2ccccc2)nc2ccccc12)c1ccccc1	0
O=C(Cn1ncc2c(N3CCCCC3)ncnc21)N1CCC(N2CCCCC2)CC1	0
N/C(Cc1ccc(Cl)cc1Cl)=N\OC(=O)c1ccc(Br)o1	-86
Cc1cc(Cc2ccc(C(F)(F)F)cc2)cc(C2CCCN2Cc2ncc[nH]2)n1 (stereo not drawn)	0
Cn1cc(-c2cc3n(n2)CCC(=O)N3CC(=O)NCc2cccnc2)c2ccccc21	0
CC(C)c1cc(C2CCN(Cc3ccc(-c4ccn[nH]4)o3)CC2)[nH]n1	0
COc1ccc(-c2nc(C)c(CCNS(=O)(=O)c3ccc(-c4ccccc4)cc3)s2)cc1OC	-118
CN(C)S(=O)(=O)c1ccc2c(c1)cc(C(=O)NCCCN1CCCC1)n2Cc1ccccc1	-96
c1ccc(-c2ccc(CN3CCCC(OCc4cccnc4)C3)cc2)nc1 (stereo not drawn)	0
Cc1ccccc1OC(C(=O)N1CCC2(CC1)CN(C)CCN2C)C(C)C (stereo not drawn)	0
CCOC(=O)c1c(NC(=O)c2c(C)nn(-c3ccccc3)c2Cl)sc(C)c1C	0
Cc1cccc(S(=O)(=O)N2CCc3nc(-c4ccccc4)sc3C2)c1	0
COc1cc(CNC(=O)C2(C)CCN(C(=O)CCc3ccccc3)CC2)cc(OC)c1	0
Cc1nn(CCC(=O)NCC2(O)CCCNCC2)c(C)c1C (stereo not drawn)	0
COCCN1C(=O)CCc2cc(NC(=O)c3ccc4c(c3)OCO4)ccc21	0
CCOc1ccc(-c2nc3c(s2)CN(S(=O)(=O)c2cc(F)ccc2C)CC3)cc1	-95
Cc1cc(C)cc(C(=O)NCCc2sc(-c3ccc(F)cc3)nc2C)c1	-77.2
CC(C)NC(=O)C1Cn2ccnc2C2(CCN(C(=O)c3cccn3C)CC2)O1 (stereo not drawn)	0
Cc1nc(-c2cccnc2)sc1C(=O)NC(C)C1CC2CCC1C2 (stereo not drawn)	0
O=C(Nc1cccc(F)c1)c1c(O)c2cccnc2n(-c2ccccc2)c1=O	0
SMILES	Tg IFNy HTS
Cc1ccc(Nc2nc(C(=O)NC3CCCCC3)nc3ccccc23)cc1	0
COc1c(Cl)cc(Cl)cc1CN1CC[C@@H](N)[C@@H](OC)C1	0
Cc1ccnc(SCc2cc(=O)[nH]c(Nc3nc(C)c4ccccc4n3)n2)n1	0
CSc1ccc(C2c3[nH]c4ccccc4c3CCN2C(=O)c2ccc(F)cc2)cc1 (stereo not drawn)	0
c1ccc(Nc2ncnc3ccccc23)cc1	0
COCCCN=C(Nc1ccc(C(=O)O)cc1)N1CCN(c2ncnc3ccccc23)CC1	0
O=C(COc1ccc2c(c1)OCO2)N1CCN(C(=O)c2ccco2)CC1	0
COc1ccc(C(=O)c2ccc(C)cc2)c(O)c1	0
CC[C@H]1CN(c2ncc(C(=O)O)cc2Cl)CC[C@@]1(C)O	0
COc1ccc(-c2nnc(-c3nc(Nc4ccc(F)cc4)c4ccccc4n3)o2)cc1	0
CC(C)Nc1ncc(-c2nccn2Cc2ccc(F)c(F)c2)cn1	0
CC(=O)Nc1ccc(Cl)c(C(=O)NCCN2CCCOC2=O)c1	0
COc1cccc(-c2nc3c(s2)CN(S(=O)(=O)c2c(C)cc(C)cc2C)CC3)c1	-98
CCC(c1ccc(F)cc1)n1cc(C(=O)Nc2nc(-c3ccccn3)cs2)nn1 (stereo not drawn)	-97
CCN1CCNC(=O)C1CC(=O)Nc1cc2c(C)cc(=O)oc2cc1C (stereo not drawn)	0
Cc1ccc(C)c(CNC(=O)c2ccc(-c3nc(CN4CCN(c5ccccc5)CC4)c(C)o3)cc2)c1	-79.4
COc1ccc2cc(C(=O)NCc3cccc(Cn4nc(C)cc4C)c3)c(C)nc2c1	0
CCC(=O)N1CCc2c([nH]c3ccccc23)C12C(=O)Nc1ccc(Br)cc12 (stereo not drawn)	0
Cc1ccc(SC(=O)c2csnn2)cc1	-102.0
Cc1cc(C)n(C2=NCCN2S(=O)(=O)c2cc(C(F)(F)F)cc(C(F)(F)F)c2)n1	-90
CCN1C(=O)CCc2cc(NC(=O)c3ccc(F)cc3)ccc21	0
